# Bioassay records: PubChem, National Center for Advancing Translational Sciences (NCATS)
# JMJD2A Tudor inh: qHTS Assay for Inhibitors of JMJD2A-Tudor Domain; Lysine-specific demethylase 4A (Homo sapiens), O75164; AlphaScreen JMJD2A-Tudor / H3K4me3 peptide binding; Potency, µM (titrated, usually from 114 µM), hits mostly inhibitors; actives 4.4% (n = 390,000); further: nearly all actives have a fitted effect of over 50% in size
# G9a block: qHTS Assay for Inhibitors of Histone Lysine Methyltransferase G9a. G9a H3K9 monomethylation, AlphaScreen, 2 h. Potency, µM (top dose mostly 102 µM), hits mostly inhibitors. actives 8.8% (n = 350,000). AID 504332, 2011; further: nearly all actives have a fitted effect of over 75% in size
#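 G9a (20 nM) preincubated 15 min RT with compounds, then 500 nM biotinylated H3K9 peptide and 20 uM SAM added; 2 h RT reaction. Monomethyl-H3K9 product detected by AlphaScreen with anti-H3K9me1 antibody, streptavidin donor and anti-rabbit IgG acceptor beads.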
# Sfp PPTase inh: qHTS Assay for Inhibitors of Bacillus subtilis Sfp phosphopantetheinyl transferase (PPTase) | Biochemical Sfp PPTase activity, qHTS | Potency, µM, usual class: inhibitors | actives 3.5% (n = 310,000);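 further: the enzyme is Sfp with the accession as filed and its product quenches rhodamine fluorescence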
#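 After 15 min at room temperature with compound, 15 nM Sfp received 5 uM rhodamine-CoA plus 12.5 uM BHQ-2-ybbR (50 mM Hepes pH 7.6, 10 mM MgCl2). Rate came from the fluorescence difference over 30 min, ex 525/em 598 nm.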
# BAZ2B block: qHTS Assay for Inhibitors of BAZ2B; AID 504333, 2011; actives 4.4% (n = 360,000); Potency, µM (top dose mostly 114 µM), most hits filed as inhibitors; AlphaScreen BAZ2B-H3K14Ac peptide displacement; further: nearly all actives have a fitted effect of over 60% in size
#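 Protein-peptide AlphaScreen: BAZ2B 50 nM, b-H3K14Ac 50 nM, 1x PBS pH 7.4 + 0.01% Tween-20. Preincubation 30 min RT; cpd 30 min RT (top 110 uM); beads 20 min RT, light-protected.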
# HP1b chromo inh: HTS for Inhibitors of HP1-beta Chromodomain Interactions with Methylated Histone Tails; AlphaScreen HP1-beta / biotin-H3K9me3 peptide binding; Potency, µM (doses to about 114 µM), usual class: inhibitors; actives 0.56% (n = 390,000); AID 540317, 2011; further: nearly all actives have a fitted effect of over 70% in size
#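 Compound inhibition of the preformed complex between 50 nM HP1-beta and 50 nM biotinylated H3K9me3 peptide was read by AlphaScreen. Buffer was PBS pH 7.4 with 0.01% Tween-20. Incubations ran 30 min at room temperature, with 10 ug/mL donor/acceptor beads.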
# L3MBTL1 block: qHTS Assay for the Inhibitors of L3MBTL1; Lethal(3)malignant brain tumor-like protein 1 (Homo sapiens), Q9Y468; AlphaScreen L3MBTL1–H3K9me1 peptide binding; Potency, µM (series often up to 57.1 µM), usual class: inhibitors; actives 0.66% (n = 230,000); AID 485360, 2010; further: nearly all actives have a fitted effect of over 60% in size
# Target sequence (Q9Y468 whole entry, looked up): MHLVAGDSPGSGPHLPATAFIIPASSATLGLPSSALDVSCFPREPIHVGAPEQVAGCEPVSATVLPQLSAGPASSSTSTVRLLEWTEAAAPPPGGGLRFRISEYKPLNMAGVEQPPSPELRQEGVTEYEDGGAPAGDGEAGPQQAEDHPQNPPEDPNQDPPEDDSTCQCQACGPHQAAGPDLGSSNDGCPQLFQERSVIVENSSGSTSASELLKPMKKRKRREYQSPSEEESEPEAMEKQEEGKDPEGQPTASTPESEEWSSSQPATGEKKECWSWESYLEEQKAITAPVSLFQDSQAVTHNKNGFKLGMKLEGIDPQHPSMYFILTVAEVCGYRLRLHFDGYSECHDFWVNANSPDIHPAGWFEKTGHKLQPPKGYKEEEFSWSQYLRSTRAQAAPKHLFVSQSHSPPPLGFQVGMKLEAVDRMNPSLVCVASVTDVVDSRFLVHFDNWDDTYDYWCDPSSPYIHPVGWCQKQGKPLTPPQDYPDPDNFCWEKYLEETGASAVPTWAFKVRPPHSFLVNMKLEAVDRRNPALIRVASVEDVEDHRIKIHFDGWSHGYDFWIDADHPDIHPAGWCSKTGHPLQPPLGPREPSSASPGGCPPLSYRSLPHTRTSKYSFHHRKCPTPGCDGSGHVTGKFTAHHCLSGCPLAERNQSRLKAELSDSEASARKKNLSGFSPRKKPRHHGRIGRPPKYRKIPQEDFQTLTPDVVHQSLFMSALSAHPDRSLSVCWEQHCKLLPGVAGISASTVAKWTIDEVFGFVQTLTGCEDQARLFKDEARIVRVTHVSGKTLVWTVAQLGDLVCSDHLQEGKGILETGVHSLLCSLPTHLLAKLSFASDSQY
#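 AlphaScreen proximity signal between nickel-chelate acceptor and streptavidin donor beads (final 10 ug/mL) reports binding of 50 nM L3MBTL1 to 75 nM biotin-H3 K9me1 peptide; complex incubated with compounds 30 min at room temperature; cefsulodin titration as control.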
# Numbers stand for hits; n = inactive; u = inconclusive; x = no result shown; ! = not confirmed by another sample; [ ] = remark or other dose. Rows were chosen to be rich in hits. Some 12% of all compounds tested hit in one or more screens of this group. The call rests on the fitted dose curve; in most records, active means well fitted curve in the direction sought with a large enough effect; inconclusive means small, poorly fitted or top-dose-only effect, or another doubt; inactive means no such curve, though single readings can be large; an effect the other way counts as inactive or inconclusive.
SMILES,JMJD2A Tudor inh,G9a block,Sfp PPTase inh,BAZ2B block,HP1b chromo inh,L3MBTL1 block
COc1ccc(S(=O)(=O)Cc2ccc(C(=O)N3CCN(c4cc(Cl)ccc4C)CC3)o2)cc1,n,25µM,n,n,n,x
CN(C)c1ccc(/C=N/n2cnn(Cc3ccccc3Cl)c2=S)cc1,n,4.5µM,n,u,u,n
COC(=O)c1cc(OC)c(OC)cc1NC(=S)Nc1cccc(C(C)=O)c1,22µM,10µM,n,n,n,n
CCOc1ccc(OCCNC2CCCC2)cc1,3.16µM,u,u,n,u,x
CCOc1cc(/C=N\Nc2ncc(F)c(N3CCOCC3)n2)ccc1Oc1nc(Cl)ncc1F,n,x,u,n,n,n
COC(=O)c1ccc(CSc2ccc3nnc(-c4cccnc4)n3n2)o1,x,25µM,n,n,x,n
S=c1[nH]cnc2scc(-c3ccc(Cl)cc3)c12,n,45µM,n,n,u,n
O=C(CSc1ncccc1-c1nc2ccccc2[nH]1)N1CCN(c2ccccc2F)CC1,n,n,n,n,n,n
O=C1N/C(=C/c2ccc(N3CCCC3)cc2)C(=O)N1c1ccccc1,n,n,n,n,n,n
OC(CNC1CCCCCC1)COc1cccc2ccccc12 (configuration not stated),3.5µM,45µM,n,u,n,x
Cc1ccc(C(=O)Oc2csc(=S)n2C(=O)c2ccc(C)cc2)cc1,u,1.1µM,45µM,u,n,x
Cc1cc(S(=O)(=O)N2c3ccc(F)cc3CCC2C)ccc1-n1cnnn1 (configuration not stated),u,n,n,n,n,x
CCCCn1cnc2c(=O)[nH]c(N)nc21,n,x,x,x,n,x
COc1cc(-c2ccc(N=Nc3ccc4c(S(=O)(=O)O)cc(S(=O)(=O)O)c(N)c4c3O)c(OC)c2)ccc1N=Nc1ccc2c(S(=O)(=O)O)cc(S(=O)(=O)O)c(N)c2c1O,x,7.1µM,4µM,x,x,x
COc1cccc(C(=O)Nn2cnnc2)c1OC,n,n,n,n,n,n
Cc1ccccc1C(=O)NCC(=O)OC(C)C(=O)Nc1cccc(S(=O)(=O)N2CCOCC2)c1 (configuration not stated),n,n,x,n,n,n
CC(=O)Nc1ccc(S(=O)(=O)N/N=C/c2ccc(C)o2)cc1,n,45µM,n,u,n,x
CN(C)c1ccc(C(=S)N2CCN(c3ccc([N+](=O)[O-])cc3)CC2)cc1,u,2.24µM,3.55µM,n,u,n
Fc1ccc(CNc2nc(-c3ccccc3)cc(C(F)(F)F)n2)cc1,n,n,x,n,n,x
Cc1cccc(NC(=S)NCc2ccc3c(c2)cc(C)n3C)c1C,35µM,n,n,35µM,u,n
CCN(CC)CCn1c(-c2ccccc2)nc2c(NCCO)nc(C)nc21,x,x,n,x,x,x
Cn1c[n+](C)cc1/C=N/O,50µM,40µM,n,89µM,n,n
Cc1ccc(C)c(N2CCN(Cc3nnnn3C3CCCCC3)CC2)c1,n,n,79µM,n,n,n
O=C(Nc1ccc(Cc2ccncc2)cc1)c1cccc([N+](=O)[O-])c1,n,u,u,u,n,n
COc1ccc(C2=NO[C@@H]3C(=O)N(c4ccc(C)cc4C)C(=O)[C@H]23)cc1OC,u,12.6µM,u,n,n,n
SMILES,JMJD2A Tudor inh,G9a block,Sfp PPTase inh,BAZ2B block,HP1b chromo inh,L3MBTL1 block
C=CCNC(=S)Nc1sc2c(c1C(=O)OCC)CCN(C(=O)OCC)C2,n,13µM,u,n,n,x
CC(=O)c1nc(N2C(=O)CC(Cc3cccc(C)c3)C2=O)sc1C (configuration not stated),n,n,n,n,n,n
Nc1cc(S(=O)(=O)N2CCOCC2)ccc1N1CCOCC1,n,x,x,x,n,n
CCCOc1ccc(C(=O)NNC(=S)NC(=O)CC)cc1,31.6µM,8.91µM,n,n,n,n
COc1ccc(C2=NNC(c3cc(Cl)cc4c3OCOC4)C2)c(O)c1 (configuration not stated),x,50µM,n,n,x,n
CCN(CC)C(=O)c1ccc(Oc2ccc([N+](=O)[O-])cc2Cl)cc1,n,u,n,n,n,n[11.4 µM]
COCCCN1C(=O)C(=O)/C(=C(/O)c2ccc(S(=O)(=O)N3CCCCC3)cc2)C1c1ccc(F)cc1 (configuration not stated),n,n[0.0925 µM],n,u,n,x
O=C(OCC#CCSc1nnc(-c2ccc(F)cc2)o1)c1ccc(F)cc1,n,x,x,x,x,x
C#CCOCCOCCOCCNc1nc(N2CCN(C(=O)[C@H](CCCCN)n3cc([C@@H](N)CO)nn3)CC2)nc(N2CCN(C(=O)[C@H](Cc3ccc(O)cc3)n3cc([C@@H](N)CC(C)C)nn3)CC2)n1,56.2µM,u,n,31.6µM,n,n
CCOC(=O)c1ccc(N2C(=O)c3n[nH]c(C)c3C2c2ccc(OCC)cc2)cc1 (configuration not stated),u,n,x,x,n,x
O=C(N/N=C/c1ccccc1)C(O)c1ccccc1 (configuration not stated),n,n,n,n,n,n
COc1cc(/C=C(/C#N)C(=O)Nc2ccccc2)ccc1OCc1ccc(C(=O)O)cc1,56µM,u,n,56µM,n,x
CCn1cc(C(=O)O)c(=O)c2cc(OC)ccc21,8.9µM,u,n,u,n,n
CC(C)(CC(=O)c1ccccc1)CC(=O)c1ccccc1,n,x,x,x,n,x
COc1cc(C2C(C#N)=C(N)OC3=C2C(=O)CC(C)(C)C3)ccc1OCCN1CCOCC1 (configuration not stated),n,50.1µM,n,n,n,n
CCCCc1nc2sc3c(c2c(=O)[nH]1)CC(C)(C)OC3,n,x,x,x,n,x
COc1ccc(NS(=O)(=O)c2cc(NC(=O)CC3CCCC3)ccc2N2CCOCC2)cc1,n,u,25.1µM,x,n,n
Fc1ccc(CNC(=S)NC2CCCC2)cc1,n,n,n,n,n,n
Cc1ccc(C(=O)c2cn(Cc3cccc(F)c3)c3nc(C)ccc3c2=O)cc1,n,n,x,n,n,x
O=C(CSCc1ccco1)Nc1cc(C(F)(F)F)ccc1N1CCOCC1,n,u,56µM,n,n,n
CC1Cc2cc(C(=O)O)ccc2O1 (configuration not stated),n,n,n,x,n,n
CCOC(=O)c1c(NC(=O)c2ccc(S(=O)(=O)N(CC(C)C)CC(C)C)cc2)sc2c1CCN(C(=O)OCC)C2,n,n,x,n,n,x
CN(C)C1(CNC(=O)Nc2ccccc2)CCCCC1,n,n,n,n,n,x
O=C(Cc1ccc(NC(=O)C2CCN(C(=O)C3CCC3)CC2)cc1)Nc1cccc(C(=O)N2CCCC2)c1,n,x,x,x,n,x
CCOc1ccc(C2/C(=C(\O)c3ccc(OC)c(OC)c3)C(=O)C(=O)N2c2cc(C)on2)cc1OC (configuration not stated),n,u,n,n,n,n
O=C(NNc1cccc(Cl)c1)c1cccnc1Cl,n,10µM,n,n,n,n
